Potency, outcome and activity change, negative = inhibition data for 25 compounds are collected here from PubChem BioAssay (NCATS).

Where “and” joins values, the source holds several entries; their conditions need not be identical. Identical values can stand only once. Records with an inconclusive call do not appear. Some structures have more than one record in an assay (separate samples or runs), and their calls can disagree. Calls of active or inactive are those of the source. Calls follow the shape of the dose curve; as a rule, active = well fitted inhibition curve with a large enough effect; inconclusive = small, poorly fitted or top-dose-only effect; inactive = flat fitted curve, though single readings scatter.

The target of test [1] is Glutathione peroxidase 1 (Homo sapiens) (UniProt P07203). The test is described as follows: Primary qHTS Assay for Inhibitors of Recombinant Selenoprotein Glutathione Peroxidase 1 (GPX1) (AID 1845191). Also: nearly all actives have a fitted effect of over 65% in size. A digest of the protocol: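 GPX1 10 nM, GR 100 nM, GSH 1 mM, NADPH 0.5 mM, CHP 0.5 mM (final). 30-min cpd preincubation, RT. Ex340/Em450 read t=0, t=15 min.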
Chain of Glutathione peroxidase 1 (Homo sapiens) (P07203 whole entry, looked up): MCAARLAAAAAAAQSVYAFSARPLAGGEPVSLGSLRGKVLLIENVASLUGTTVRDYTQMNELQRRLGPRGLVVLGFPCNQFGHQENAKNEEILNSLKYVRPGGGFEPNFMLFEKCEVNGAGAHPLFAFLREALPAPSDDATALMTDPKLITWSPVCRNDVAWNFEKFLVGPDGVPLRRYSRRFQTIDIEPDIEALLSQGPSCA
The target in test [2] is Phospholipid hydroperoxide glutathione peroxidase GPX4 (Homo sapiens) (UniProt P36969). Put plainly: Primary qHTS Assay for Inhibitors of Recombinant Selenoprotein Glutathione Peroxidase 4 (GPX4) (AID 1845192). Also: nearly all actives have a fitted effect of over 65% in size. Also: potency is read from the fitted curve at half-maximal effect. As to activity change, negative = inhibition: series mostly up to about 50 µM; % is scaled to controls: 0 for no effect and ±100 for the full control effect. Summed up:
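qHTS, GR-coupled: GPX4 200 nM + cpd 30 min RT → GSH 1 mM, NADPH 0.5 mM, GR 100 nM → CHP 0.5 mM start; fluor 340/450 at t0 and t15 min; no-enzyme wells as control.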
Background: In qHTS, concentration-response curves come from the screen itself.

Test [3] addresses Luciferin 4-monooxygenase (Photinus pyralis) (UniProt P08659). Put plainly: Primary firefly luciferase (FLuc) qHTS assay for identification of artifact compounds. (AID 1845220). Also: nearly all actives have a fitted effect of over 60% in size.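 As to activity change, negative = inhibition: series mostly up to about 54 µM; plate controls were DMSO vehicle for no effect and no enzyme for full effect.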 A digest of the protocol: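 qHTS, 15 min compound preincubation with substrate (10 uM luciferin, 10 uM ATP) at RT, then 10 nM FLuc; 5 min; luminescence; % inhibition vs no-enzyme/DMSO controls, 4-parameter Hill fit.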

Chain of Phospholipid hydroperoxide glutathione peroxidase GPX4 (Homo sapiens) (P36969 whole entry, looked up): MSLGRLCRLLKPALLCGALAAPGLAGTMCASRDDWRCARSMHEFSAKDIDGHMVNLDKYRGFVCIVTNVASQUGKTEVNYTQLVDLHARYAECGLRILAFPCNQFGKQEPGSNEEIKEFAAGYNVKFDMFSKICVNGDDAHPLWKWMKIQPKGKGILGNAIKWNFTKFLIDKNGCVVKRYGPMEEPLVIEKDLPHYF

In the case of `CC1(C)C(=O)N2c3ccccc3[C@]3(CC(n4cnc5ccccc5c4=O)C(=O)O3)[C@H]2N1O` (stereo not given in full), the Potency result in test [1], in test [2] and in test [3] was “inactive” throughout.

Turning to `NS(=O)(=O)OC[C@@H]1C[C@@H](n2ccc3c(N[C@H]4CCc5ccccc54)ncnc32)C[C@@H]1O`, the Potency result in test [1], in test [2] and in test [3] was “inactive” throughout.

Regarding `CC(C)CC(=O)OC[C@H]1O[C@@](COC(=O)CC(C)C)(O[C@H]2O[C@H](CO)[C@@H](O)[C@H](O)[C@H]2O)[C@@H](OC(=O)CC(C)C)[C@@H]1OC(=O)CC(C)C`, the Potency result in test [1], in test [2] and in test [3] was “inactive” each time.

Consider `COc1cc(N2CCC(N(C)C)CC2)ccc1Nc1ncc(Cl)c(Nc2ccccc2P(C)(C)=O)n1`, for which the Potency entry in test [1], in test [2] and in test [3] was “inactive” throughout.

As for `C[C@@H]1C[C@H](O)/C=C/[C@H](O)[C@@H](O)CC(=O)O1`, the Potency result in test [1], in test [2] and in test [3] was “inactive” in each case.

With `C=C/C=C/[C@@H]1OC[C@H](/C=C/C=C/C)[C@H]1O`, the Potency result in test [1], in test [2] and in test [3] was “inactive” throughout.

Take `CC1CC(O)CC(C)(C)C1(O)CCO` (stereo not given): the Potency entry in test [1], in test [2] and in test [3] was “inactive” each time.

For `O=C(O)C[C@H](O)C[C@H](O)/C=C/c1c(C2CC2)nc2ccccc2c1-c1ccc(F)cc1`, the Potency result in test [1] and in test [3] was “inactive” throughout. The Potency entry in test [2] is “inactive and 22.4 µM (active)”.

For `C=C1[C@@H]2[C@H]3OC(=O)C(=C)[C@@H]3CC[C@@](C)(O)[C@@H]2C[C@@H]1O[C@@H]1O[C@H](CO)[C@@H](O)[C@H](O)[C@H]1O`, the Potency entry in test [1], in test [2] and in test [3] was “inactive” each time.

Turning to `COc1cc(CCc2ccccc2)c(C(=O)O)c2c1CC(C(C)(C)O)O2` (stereo not given), the Potency entry in test [1], in test [2] and in test [3] was “inactive” in each case.

On to `CC1(C)CC2C(C1)C1(C)CCC13OC3(CO)C2O` (stereo not given), for which the Potency result in test [1], in test [2] and in test [3] was “inactive” each time.

Turning to `CC(=O)NC(CCC(=O)O)C(=O)NCCc1ccc(O)cc1` (stereo not given), the Potency result in test [1], in test [2] and in test [3] was “inactive” each time.

For `CC1(C)OC(=O)C(OCC2CC2)=C1c1ccc(S(C)(=O)=O)cc1`, the Potency result in test [1], in test [2] and in test [3] was “inactive” each time.

In the case of `C[C@@H]1C[C@H]2[C@@H]3CCC4=CC(=O)C=C[C@]4(C)[C@@]3(F)[C@@H](O)C[C@]2(C)[C@@]1(O)C(=O)COP(=O)(O)O`, the Potency result in test [1], in test [2] and in test [3] was “inactive” in each case.

Turning to `C=C[C@H]1[C@H](O[C@@H]2O[C@H](CO)[C@@H](O)[C@H](O)[C@H]2O)OC=C2C(=O)OCC[C@]21O`, the Potency entry in test [1], in test [2] and in test [3] was “inactive” throughout.

`CC(=O)c1c(O)cc2c(c1C)C(=O)CC(O)C2` (stereo not given): the Potency entry in test [1], in test [2] and in test [3] was “inactive” each time.

Take `O=C(/C=C/c1ccc(O)cc1)OC[C@H]1O[C@@H](OC(=O)/C=C/c2ccccc2)[C@H](O)[C@@H](O)[C@@H]1O`: the Potency result in test [1], in test [2] and in test [3] was “inactive” each time.

`O=C(O)c1cc(O)c2cccc(O)c2c1O[C@@H]1O[C@H](CO)[C@@H](O)[C@H](O)[C@H]1O`: the Potency result in test [1], in test [2] and in test [3] was “inactive” throughout.

For `CC(=O)O[C@H]1C[C@@H]2[C@]3(CC[C@]4(C)[C@@H](C5(C)CCC(C(C)(C)O)O5)[C@@H](O)C[C@@]24C)C[C@@]32CC[C@H](O[C@@H]3OC[C@@H](O)[C@H](O)[C@H]3O)C(C)(C)[C@H]12` (stereo not given in full), the Potency result in test [1], in test [2] and in test [3] was “inactive” throughout.

`CC(=C/C(=O)O)/C=C/[C@]1(O)[C@@]2(C)CO[C@]1(C)C[C@H](O[C@@H]1O[C@H](CO)[C@@H](O)[C@H](O)[C@H]1O)C2`: the Potency entry in test [1], in test [2] and in test [3] was “inactive” each time.

On to `CCC/C=C/C(=O)O[C@H]1CC(C)(C)CC2[C@]13[C@H](O)O[C@@]21CCC2[C@@]4(C)CC[C@H](O[C@@H]5O[C@H](C(=O)O)[C@@H](O)[C@H](O[C@@H]6O[C@H](CO)[C@H](O)[C@H](O)[C@H]6O[C@@H]6O[C@@H](C)[C@H](O)[C@@H](O)[C@H]6O[C@@H]6OC[C@](O)(CO)[C@H]6O)[C@H]5O[C@@H]5O[C@H](CO)[C@H](O)[C@H](O)[C@H]5O)C(C)(C)C4CC[C@@]2(C)[C@]1(C)C[C@H]3OC(C)=O` (stereo not given in full), for which the outcome in test [1] is “inactive [at 9.52 µM]”; in test [3], “inactive [at 11.6 µM]”. In test [2], the activity change, negative = inhibition is -8.75% [at 9.73 µM] (inactive).

Turning to `COC(=O)[C@H](CC1C=NC=N1)NCC12CC3CC(CC(C3)C1)C2` (stereo not given in full), the Potency entry in test [1], in test [2] and in test [3] was “inactive” each time.

Turning to `CC(C)=CCC/C(C)=C/CC/C(C)=C/CC[C@]1(C)CCc2cc(O)cc(C)c2O1`, the Potency entry in test [1], in test [2] and in test [3] was “inactive” in each case.

With `COC(=O)C[C@@H]1C(C(=O)O)=CO[C@@H](O[C@@H]2O[C@H](CO)[C@@H](O)[C@H](O)[C@H]2O)/C1=C\COC(=O)/C=C\c1ccccc1`, the Potency entry in test [1], in test [2] and in test [3] was “inactive” each time.

`C=CC(C)(O)CC/C=C(\C)C(=O)OC1CC2(C(=O)O)CCC3(C)C(=CCC4C5(C)CCC(OC6OC(COC7OCC(O)C(O)C7O)C(O)C(OC7OCC(O)C(O)C7O)C6OC6OC(CO)C(O)C(O)C6OC6OCC(O)C(O)C6O)C(C)(C)C5CCC43C)C2CC1(C)C` (stereo not given): the outcome in test [1] was “inactive [at 9.52 µM]”; in test [3], “inactive [at 11.6 µM]”. Besides, the activity change, negative = inhibition in test [2] was -6.88% [at 9.73 µM] (inactive).
